# Reference: PubChem BioAssay AID1347056 (Sanford-Burnham Center for Chemical Genomics, 2019)
# Screen size: about 360,000 compounds; about 3,600 (1%) were called active.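 Rule for the calls: active = compounds whose plate-normalised and pattern-corrected inhibition of the luciferase reporter signal at the single screening dose is 50% or more; inactive = the rest.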 The list comes from a sample in which actives are over-represented; it also holds similar structures and randomly drawn compounds.
# Experiment: TROY pathway blockers in reporter cells – Q293 LMP1-TROYcd cells, NF-kB luciferase, uHTS, primary screen (AID 1347056)
# Details: 4 h, at 10 µM, hits give high values
row,SMILES,inhibition
1,Cc1cc(OC(=O)c2ccc(OC(C)C)cc2)c([N+](=O)[O-])c(=O)[nH]1,-22.1% (inactive)
2,Cc1ccc(SCC(=O)c2cc(C)c(OC(=S)N(C)C)c(C)c2)cc1,63.3% (active)
3,CC1O[C@H](OC2C(COC3OC(CO)C(O)[C@H](O)C3O)OC(OC3CC[C@]4(C)C(CC[C@@]5(C)[C@@H]4C=C[C@]46OC[C@@]7(CCC(C)(C)C[C@H]74)C(O)C[C@@]56C)C3(C)C)C(O)C2O)C(O)C(O)C1O (stereo not given in full),-9.36% (inactive)
4,CCCCc1c(-c2ccc(Cl)cc2)ncn1CCc1ccccc1OC,38.5% (inactive)
5,c1ccc2c(C[n+]3csc4ccccc43)cccc2c1,13.4% (inactive)
6,COc1ccc(N(CC(=O)Nc2cc(OC)cc(OC)c2)S(=O)(=O)c2c(C)n[nH]c2C)cc1,-9.7% (inactive)
7,CC(C)c1ccc2c(c1)c(SC(C)(C)C)c(CC(C)(C)C(=O)O)n2Cc1ccc(Cl)cc1,65.6% (active)
8,CC(=O)c1cccc(-c2cnc3c(NC=O)cc(-c4cccc(C(=O)N(C)C)c4)cn23)c1,-8.12% (inactive)
9,CCOC(=O)CN(C)S(=O)(=O)c1ccc(-c2cc(C(=O)OC)sc2C(F)(F)F)cc1,87.2% (active)
10,O=C(CSc1ncnc2scc(-c3ccccc3)c12)NCc1ccc2c(c1)OCO2,22.3% (inactive)
11,O=C(COC(=O)C1CC2CCCC(C1)C2=O)NC(=O)c1ccccc1 (stereo not given),4.06% (inactive)
12,CC[C@@H]1Cc2cc(O)ccc2C2=C1c1ccc(O)cc1C[C@H]2CC,59.9% (active)
13,CCOc1ccc2c(c1)c(=O)c(S(=O)(=O)c1ccc(C)cc1)cn2CC,0.7% (inactive)
14,CC1(C)Cc2c(sc(NC(=O)C(=O)NCC3CCCO3)c2C(=O)O)CO1 (stereo not given),-13.6% (inactive)
15,CC(C)c1nc(CNC(=O)CC2C(=O)NCCN2Cc2cccc(F)c2F)cs1 (stereo not given),4.78% (inactive)
16,CCCC(C)C(=O)NCc1ccncc1 (stereo not given),8.22% (inactive)
17,O=C(NCC(=O)N1CCN(c2ccccc2O)CC1)c1ccc2ccccc2c1,71.8% (active)
18,Cc1cccc(-n2ncc(Cl)c(Cl)c2=O)c1,72.5% (active)
19,COc1cccc(NC(=O)COC(=O)c2ccc3ccccc3n2)c1,-23.3% (inactive)
20,FC(F)(F)COc1nc(N2CCCCC2)nc(N2CCNCC2)n1,-47.4% (inactive)
21,Cc1ccc(C)c(C(=O)COC(=O)Cn2[nH]c(=O)c3ccccc3c2=O)c1,-0.89% (inactive)
22,CC(C)CCN1CCC(C)(NC(=O)c2ccccc2)C1=O (stereo not given),-0.82% (inactive)
23,CCOC(=O)[C@]12CCC=C1N(CCC1=CCCCC1)C(=O)[C@H](CC(=O)NCc1ccc(C)o1)C2,-3.05% (inactive)

row,SMILES,inhibition
1,CCOc1cccc2cc(C(=O)OCC(=O)Nc3c(C)cccc3CC)c(=O)oc12,-77.6% (inactive)
2,O=C(CN1CCOCC1)Nc1c(Cl)cc(Cl)cc1Cl,-5.43% (inactive)
3,CSc1nnc(NC(=O)c2nc(S(=O)(=O)Cc3ccc(C)cc3)ncc2Cl)s1,-5.7% (inactive)
4,c1ccc(CSc2ncnc3c2sc2nc(N4CCOCC4)c4c(c23)CCCC4)cc1,60.3% (active)
5,CCOC(=O)/C(=C\c1ccc([N+](=O)[O-])cc1)C(=O)c1cc(C(C)=O)c(Nc2ccccc2)s1,1.46% (inactive)
6,COC(=O)c1cc(OC)c(OC)cc1NC(=O)CSc1ccc(C)cc1,21.1% (inactive)
7,CC1(C)C/C(=C(/C#N)C(N)=O)CCO1,-13.2% (inactive)
8,Cc1cnc(CN(C)C(=O)CC2C(=O)NCCN2Cc2cccc(F)c2F)[nH]1 (stereo not given),3.88% (inactive)
9,O=C(NNc1ccccc1Cl)C(O)(c1cccc(C(F)(F)F)c1)c1cccc(C(F)(F)F)c1,54.1% (active)
10,CC(C)=CCCC1(C)C=Cc2c(ccc3c2[nH]c2cc(O)c(C)cc23)O1 (stereo not given),56.8% (active)
11,COC(=O)CSc1snnc1-c1ccc(Cl)c(Cl)c1,-45.5% (inactive)
12,N#Cc1c(/N=C/N2CCCC2)oc(-c2ccccc2)c1-c1ccccc1,51.8% (active)
13,Cc1ccc(CSc2nc3[nH]ncc3c(=O)[nH]2)cc1,-16.1% (inactive)
14,O=C(O)c1cc(S(=O)(=O)N(Cc2ccccc2)c2cccc(C(F)(F)F)c2)ccc1Cl,3% (inactive)
15,CC1O[C@@H](OC2C(O)C(C)O[C@H](OC(=O)[C@]34CCC(C)(C)C[C@H]3C3=CCC5[C@@]6(C)CC(O)C(O[C@@H]7OC(CO)C(O)[C@@H](O)[C@@H]7O)[C@@](C)(C(=O)O)C6CC[C@@]5(C)[C@]3(CO)CC4)C2O[C@H]2OC(C)[C@@H](O[C@@H]3OCC(O[C@@H]4OC(CO)C(O)[C@H](O)C4O)[C@@H](O)[C@@H]3O)[C@H](O)C2O)C(O)C(O)C1O (stereo not given in full),5% (inactive)
16,CCOc1ccc(CCNC(=O)CCc2nnc3ccc(N4CCCC4)nn23)cc1OCC,3.54% (inactive)
17,CSc1ccccc1C(=O)Nc1cccc(C(C)=O)c1,8.76% (inactive)
18,Cc1ccc(OCCCC(=O)Nc2ccc(N3CCOCC3)cc2)cc1,6.99% (inactive)
19,Cc1ccc(CCN2CC(C(=O)O)CC2=O)cc1 (stereo not given),-21.4% (inactive)
20,COc1ccc(CN(C)C(=S)Nc2ccc(Cl)cc2Cl)cc1,-7.98% (inactive)
21,COC(=O)CNc1nc(Cl)nc(N2CCC(C)CC2)n1,6.46% (inactive)
22,CN(c1ccccc1)S(=O)(=O)c1ccc(Cl)c(C(=O)OCC(N)=O)c1,-2.16% (inactive)
23,Cc1ccc(S(=O)(=O)N2CCCCC2)cc1NC(=O)CCNC(=O)c1ccccc1,-24.1% (inactive)

row,SMILES,inhibition
1,O=C1N[C@H](Cc2c[nH]c3ccccc23)COC(=O)[C@H](Cc2ccc(F)cc2)C/C=C\C[C@H]1CC(=O)N(CCO)Cc1ccccc1,19% (inactive)
2,COC(=O)CCNc1ccc2c(c1)OCCO2,78.2% (active)
3,O=C(Nc1ccccc1Cl)/C(Cl)=C(\Cl)S(=O)c1ccccc1 (stereo not given),86.9% (active)
4,COc1ccc([N+](=O)[O-])cc1NC(=O)c1ccc(N(Cc2ccccc2C)S(C)(=O)=O)cc1,13.5% (inactive)
5,CC(=O)c1ccc(NC(=O)C(C)N(C)CC(=O)Nc2ccccc2Cl)cc1 (stereo not given),7.44% (inactive)
6,O=c1oc2ccccc2c(=O)c2ccccc12,4.31% (inactive)
7,O=C(NCC(=O)N1CCN(c2ccccc2F)CC1)c1cccs1,-32.6% (inactive)
8,COc1ccc(CNC(=O)CN(Cc2ccc(Cl)cc2)S(C)(=O)=O)cc1,6.51% (inactive)
9,O=c1c(/C=N/O)coc2ccc(Cl)cc12,12.5% (inactive)
10,C=C(C)CNC(=O)c1ccc(OC2CCN(C(=O)COC)CC2)cc1,-21.5% (inactive)
11,CCOC(=O)[C@]12CCC=C1N(Cc1ccco1)C(=O)[C@H](CC(=O)N1CCSCC1)C2,-1.7% (inactive)
12,CN(CCc1ccccn1)C(=O)c1ccc(OC2CCN(CCc3ccccc3)CC2)cc1,-24% (inactive)
13,O=C(CNC(=O)OCc1ccccc1)Oc1cc2oc(=O)cc(-c3ccccc3)c2cc1Cl,50.4% (active)
14,O=C(Oc1ccc(-c2nnco2)cc1)c1ccc(F)c(S(=O)(=O)N2CCOCC2)c1,40.2% (inactive)
15,Cc1cccc2nc(CSc3nc4[nH]ncc4c(=O)n3-c3cccc(Cl)c3)cc(=O)n12,35.3% (inactive)
16,CN1CCN(S(=O)(=O)c2cccc(C(=O)Nc3cccc(S(N)(=O)=O)c3)c2)CC1,14.3% (inactive)
17,C(=N\Nc1ccc2ccccc2n1)/c1ccc2c(c1)OCO2,69.8% (active)
18,Cc1ccc(C(O)c2ncc(-c3ccccc3F)[nH]2)cc1F (stereo not given),-21.9% (inactive)
19,N#CC(C(N)=O)=C1CCC2(CC1)OCCCCO2,-8.85% (inactive)
20,NC(=O)[C@H]1CC2(CC(c3cccc(NC(=O)[C@H]4CCC(=O)N4)c3)=NO2)CN1C(=O)c1ccccc1C(=O)c1ccccc1 (stereo not given in full),-0.31% (inactive)
21,CCCc1cc(=O)[nH]c(SCC(=O)Nc2sc3c(c2C#N)CCCC3)n1,-13.3% (inactive)
22,CN1c2ccc([N+](=O)[O-])cc2C(C)(C)C12C=Cc1cc(C(=O)O)ccc1O2 (stereo not given),4.3% (inactive)
23,COc1ccc(-n2ncc3c(N4CCCc5ccccc54)ncnc32)cc1,62.1% (active)

row,SMILES,inhibition
1,CC(C)C[C@H]1CNC(=O)C(=O)N1C[C@H]1CCCN1C[C@H](Cc1ccc(O)cc1)N1C[C@H](CC(C)C)N(CC2CCCCCC2)C(=O)C1=O,-20.6% (inactive)
2,CC(C)(C)NC(=O)c1ccc(Cn2cc(C(F)(F)F)ccc2=O)cc1,9.78% (inactive)
3,CC(=O)c1ccc(S(=O)(=O)NCCC(=O)N2CCN(c3ccccn3)CC2)cc1,0.71% (inactive)
4,COC(=O)C1=C(N)Oc2cc(C)oc(=O)c2C1c1cccnc1 (stereo not given),-1.83% (inactive)
5,CC(C)COC(=O)C1C2C=CC3(CN(C(C)c4ccc(Br)cc4)C(=O)C13)O2 (stereo not given),-13.1% (inactive)
6,COc1ccc(S(=O)(=O)N2CCN(C)CC2)c(C)c1,-7.28% (inactive)
7,Cc1ccc(CN(Cc2cccnc2)C(=S)Nc2cc(Cl)ccc2C)cc1,-0.68% (inactive)
8,Cc1ccc(S(=O)(=O)Oc2ccc(/C=N/NC(=O)c3c(Cl)cnn3C)cc2)cc1,-1.06% (inactive)
9,Cc1ccc(-n2c(SCC(=O)N3CCC(C(=O)O)CC3)nc3ccccc3c2=O)cc1C,28.8% (inactive)
10,Cc1ccccc1OCCC(=O)OCC(=O)NCCc1ccc(S(N)(=O)=O)cc1,0.01% (inactive)
11,NC(=O)C1CCN(C(=O)COc2ccc3c4c(c(=O)oc3c2)CCC4)CC1,-10.9% (inactive)
12,N#Cc1c(-c2ccccc2)nc(SCc2cccc(C(F)(F)F)c2)[nH]c1=O,41.2% (inactive)
13,O=C(c1ccc2c(c1)N(Cc1ccc(F)cc1)C(=O)c1ccccc1S2(=O)=O)N1CCN(c2ccccn2)CC1,11.9% (inactive)
14,CC(OC(=O)c1ccccc1NCCO)C(=O)Nc1ccnn1C(C)C (stereo not given),4.88% (inactive)
15,C=CCc1c(C)nc2cc(-c3ccccc3)[nH]n2c1=O,-9.98% (inactive)
16,COC(=O)Cc1[nH]n(-c2nc3ccccc3s2)c(=O)c1C(C)=Nc1ccc(OC)cc1,54.6% (active)
17,CCOc1ccc(C(=O)Nc2cc(Cl)ccc2-n2cncn2)cc1OC,-3.58% (inactive)
18,CC(=O)Nc1cccc(-c2cc(NC=O)c3ncc(-c4ccc(F)c(Cl)c4)n3c2)c1,83.1% (active)
19,Cc1ccnc(NC(=O)c2ccc(Cl)c([N+](=O)[O-])c2)c1,-25.6% (inactive)
20,Cc1cccc(NC(=O)c2nc(S(=O)(=O)Cc3ccccc3)ncc2Cl)c1,77.9% (active)
21,CC(C)(C)c1nc2ccccc2c(=O)n1N1C(=O)c2ccccc2C1=O,12.4% (inactive)
